{"source": "PubChem BioAssay AID623911", "about": "(Vanderbilt High Throughput Screening Facility, 2012)", "note": "About 770 (37%) of roughly 2,100 compounds were called active.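 How the source made its calls: active means by-eye trace score of 1 for enhancers or -1 for inhibitors, so actives lie on both sides (some results past the limit were not filed as active); inactive means score 0, or 3 fluorescent, or 4 baseline rise.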 The list shows a part of the results."}
{"biological_target": "G protein-activated inward rectifier potassium channel 2 (Homo sapiens) + G protein-activated inward rectifier potassium channel 1 (Homo sapiens) (UniProt P48051+P48549)", "sequence (P48051 whole entry, looked up)": "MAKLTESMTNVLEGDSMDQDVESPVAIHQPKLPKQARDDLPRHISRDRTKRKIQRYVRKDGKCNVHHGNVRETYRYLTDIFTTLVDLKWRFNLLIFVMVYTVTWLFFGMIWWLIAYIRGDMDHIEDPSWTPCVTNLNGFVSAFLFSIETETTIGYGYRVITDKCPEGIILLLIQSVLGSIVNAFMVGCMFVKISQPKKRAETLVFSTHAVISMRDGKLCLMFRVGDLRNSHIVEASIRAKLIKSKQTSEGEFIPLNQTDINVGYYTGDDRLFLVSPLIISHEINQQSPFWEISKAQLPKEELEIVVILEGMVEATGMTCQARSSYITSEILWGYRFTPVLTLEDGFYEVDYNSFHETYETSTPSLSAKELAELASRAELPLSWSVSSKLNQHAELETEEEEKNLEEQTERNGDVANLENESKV", "sequence (P48549 whole entry, looked up)": "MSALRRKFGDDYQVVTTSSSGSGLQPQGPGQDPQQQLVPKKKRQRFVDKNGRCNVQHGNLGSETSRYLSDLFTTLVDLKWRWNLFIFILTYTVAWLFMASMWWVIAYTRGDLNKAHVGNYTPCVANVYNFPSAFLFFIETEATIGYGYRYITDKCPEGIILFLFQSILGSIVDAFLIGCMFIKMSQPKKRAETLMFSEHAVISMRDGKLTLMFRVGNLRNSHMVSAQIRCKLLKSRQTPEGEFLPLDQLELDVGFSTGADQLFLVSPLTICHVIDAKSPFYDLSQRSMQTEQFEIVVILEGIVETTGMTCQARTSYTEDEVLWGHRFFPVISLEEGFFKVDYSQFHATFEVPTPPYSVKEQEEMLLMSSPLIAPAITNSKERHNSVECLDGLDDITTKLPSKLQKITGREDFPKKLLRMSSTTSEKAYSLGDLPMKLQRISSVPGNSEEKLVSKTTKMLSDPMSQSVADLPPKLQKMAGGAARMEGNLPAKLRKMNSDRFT", "assay": "GIRK1/2 thallium flux modulators, retest, confirmation, cell-based, HEK293 rmGlu8/hGIRK1/2, FluoZin-2 (AID 623911)", "details": "HEK293 rmGlu8/hGIRK1/2, thallium flux FluoZin-2; actives lie on both sides; glutamate co-added at its EC20 level"}
{"smiles": "CCC1CCCCN1C(=O)c1cc2cc(Br)ccc2oc1=O", "note": "(stereo not drawn)", "manual score": "0 (inactive)"}
{"smiles": "O=C(NC(Nc1nc2ccc([N+](=O)[O-])cc2s1)(C(F)(F)F)C(F)(F)F)c1ccccc1", "manual score": "1 (active)"}
{"smiles": "O=C(Nc1nnc(-c2ccc3c(c2)CCCC3)o1)c1ccccc1Cl", "manual score": "1 (active)"}
{"smiles": "COc1ccc(N2CCCn3c2nc2c3c(=O)n(Cc3ccccc3F)c(=O)n2C)c(OC)c1", "manual score": "-1 (active)"}
{"smiles": "CCN(CC)CC(O)COCCC12CC3CC(CC(C3)C1)C2", "note": "(stereo not drawn)", "manual score": "-1 (active)"}
{"smiles": "COc1ccccc1N1CCN(C(=O)CCn2c(=O)[nH]c3ccsc3c2=O)CC1", "manual score": "0 (inactive)"}
{"smiles": "N#Cc1nc(Cc2ccccc2)oc1NCCc1ccccc1", "manual score": "-0.5 (inactive)"}
{"smiles": "COc1ccc(OC)c(NC(=O)C2CC(=O)N(c3ccc(Br)cc3)C2)c1", "note": "(stereo not drawn)", "manual score": "0 (inactive)"}
{"smiles": "O=C(COC(=O)C1CC(=O)N(Cc2ccccc2)C1)Nc1ccc2c(c1)OCO2", "note": "(stereo not drawn)", "manual score": "0 (inactive)"}
{"smiles": "Cc1csc(NC(=S)Nc2cccc(Cl)c2)n1", "manual score": "1 (active)"}
{"smiles": "O=C(NC(=S)N1CCc2ccccc21)c1ccccc1", "manual score": "1 (active)"}
{"smiles": "CC1CCCC(NC(=S)NC(=O)c2cncc(Br)c2)C1C", "note": "(stereo not drawn)", "manual score": "1 (active)"}
{"smiles": "COc1cccc(C(=O)NC(=S)N2CCN(c3ccc(C(F)(F)F)cc3[N+](=O)[O-])CC2)c1", "manual score": "0.5 (inactive)"}
{"smiles": "O=C1CC(c2ccco2)Sc2nc3ccccc3n21", "note": "(stereo not drawn)", "manual score": "0 (inactive)"}
{"smiles": "CC1(C)Cc2c(sc3[nH]c(=S)n(Cc4ccco4)c(=O)c23)CO1", "manual score": "1 (active)"}
{"smiles": "COc1ccc(C)cc1S(=O)(=O)Nc1cccc(Cl)c1Cl", "manual score": "0 (inactive)"}
{"smiles": "CCOC(=O)c1cccc(NC(=O)CSc2nnc(-c3cccnc3)n2C)c1", "manual score": "0 (inactive)"}
{"smiles": "O=C(COC(=O)c1cccc(N2C(=O)c3ccccc3C2=O)c1)Nc1ccccc1", "manual score": "0 (inactive)"}
{"smiles": "O=C(Nc1ccccc1)c1ccccc1NS(=O)(=O)c1ccc(Cl)s1", "manual score": "-1 (active)"}
{"smiles": "CN1C(=O)c2oc3ccccc3c(=O)c2C1c1ccccn1", "note": "(stereo not drawn)", "manual score": "0 (inactive)"}
{"smiles": "Cc1ccc(C)c(N=C2CCCN2Cc2ccccc2)c1C#N", "manual score": "-1 (active)"}
{"smiles": "CC(/C=C/c1ccccc1)=N/NC(=O)c1cc([N+](=O)[O-])cc([N+](=O)[O-])c1", "manual score": "0 (inactive)"}
{"smiles": "Cc1ccc(C)n1-c1ccc(-c2nnco2)cc1", "manual score": "0 (inactive)"}
{"smiles": "COC(=O)c1cc(OC)c(OC)cc1NC(=O)Nc1ccc(OC)cc1OC", "manual score": "0 (inactive)"}
{"smiles": "Fc1ccc2nc(Nc3nc4c(F)cc(F)cc4s3)sc2c1", "manual score": "0 (inactive)"}
{"smiles": "CC(C)(C)c1ccc(C(=O)NC(=S)Nc2nc3c(s2)CCCC3)cc1", "manual score": "0 (inactive)"}
{"smiles": "CC1CCN(CC(O)COC2CCC(C(C)(C)C)CC2)CC1", "note": "(stereo not drawn)", "manual score": "-1 (active)"}
{"smiles": "Cc1cc(C)c2nc(SCC(=O)NCCC3=CCCCC3)cc(C)c2c1", "manual score": "1 (active)"}
